According to PubChem BioAssay:
Activity calls are given as the source filed them.

Experiments:
[1] = E. coli DRC41 culture turbidity changes, primary screen, E. coli filamentation inducer project, strain DRC41, OD650, 48 h (AID 1152);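 also: E. coli MC1000 strain DRC41 lacking acrAB efflux pump and sulA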; settings: E. coli DRC41 (acrAB sulA), higher = more signal, called active from +8 up or from −8 down
[2] = small-molecule binders of probe aLefty1, primary screen, biochemical, small-molecule microarray, 635/667 nm fluorescence (AID 1153); settings: higher = more signal;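 also: score merges spot fluorescence with signal-to-noise ratio from the scanned slide images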
[3] = PSAC antagonists in infected red cells, primary screen, cell-based, P. falciparum Indochina, OD700, 1 h (AID 1154); settings: P. falciparum Indochina infected RBC osmotic lysis, higher = more signal, called active from +8 up or from −8 down
[4] = PSAC antagonists in infected red cells, primary screen, cell-based, P. falciparum Indochina, OD700, 2 h (AID 1155);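 also: lysis reports solute entry through the parasite surface anion channel PSAC; channel blockers reduce lysis of infected cells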; settings: P. falciparum Indochina infected erythrocytes, osmotic lysis OD700; higher = more signal, called active from +8 up or from −8 down
[5] = osmotic lysis modulators in infected erythrocytes, primary screen, PSAC antagonist project, cell-based, P. falciparum Indochina, OD700, 3 h (AID 1156); settings: higher = more signal, called active from +8 up or from −8 down
[6] = PSAC antagonists in infected red cells, primary screen, cell-based, P. falciparum Indochina, OD700, 18 h (AID 1157); settings: P. falciparum Indochina infected erythrocytes, osmotic lysis OD700, 18 h; higher = more signal, called active from +8 up or from −8 down
[7] = modulators of S6 phosphorylation in cells, primary screen, cell-based, A549, cytoblot, luminescence, serum-stimulated (AID 1158); settings: A549 phospho-S6 cytoblot, 5 h, higher = more signal;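 also: serum-stimulated A549 lung adenocarcinoma cells; signal is phosphorylated S6 detected by cytoblot immunostaining with HRP secondary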
[8] = molecular target: NADPH oxidase 2 (Homo sapiens) (UniProt P04839); test: NOX2-dependent H2O2 signal modulators, primary screen, NOX inhibitor project, cell-based, HEK293-NOX2, PMA-stimulated, Amplex Red fluorescence (AID 1159); settings: 45 min, higher = more signal, called active from +8 up or from −8 down; also: test concentration not given here
[9] = molecular target: NADPH oxidase 4 (Homo sapiens) (UniProt Q9NPH5); test: NOX4-dependent H2O2 signal modulators, primary screen, NOX inhibitor project, cell-based, HEK293-NOX4, tetracycline-induced, Amplex Red fluorescence (AID 1160); settings: 45 min, higher = more signal, called active from +8 up or from −8 down
[10] = molecular target: NADPH oxidase 5 (Homo sapiens) (UniProt Q96PH1); test: NOX5-dependent H2O2 signal modulators, primary screen, NOX inhibitor project, cell-based, HEK293-NOX5, Amplex Red fluorescence (AID 1161); settings: HEK293-NOX5, ionomycin, 45 min, higher = more signal
[11] = A549 cell viability effects, profiling panel, calcein-AM fluorescence, 48 h, basal (AID 1162); settings: higher = more signal; also: test concentration not given here
[12] = adipocyte viability effects, profiling panel, cell-based, 3T3-L1 adipocytes, calcein-AM fluorescence, 48 h, basal (AID 1163); settings: 3T3-L1 adipocytes viability, higher = more signal; also: test concentration not given here
[13] = HepG2 cell viability effects, profiling panel, calcein-AM fluorescence, 48 h, basal (AID 1164); settings: higher = more signal; also: test concentration not given here
[14] = MM1S cell viability effects, profiling panel, calcein-AM fluorescence, 48 h, basal (AID 1165); settings: higher = more signal;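 also: viability of MM1S multiple myeloma cells under basal unstimulated conditions; test concentration not given here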
[15] = basal RPMI8226 viability, no added stimulus, profiling panel, cell-based, calcein-AM fluorescence, 48 h, PK04 Diversity Set (AID 1166); settings: RPMI8226 myeloma viability, higher = more signal;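 also: cells grown under basal conditions without added stimulus; test concentration not given here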
[16] = basal HepG2 mitochondrial membrane potential changes, profiling panel, cell-based, JC-1 fluorescence, 24 h, 100 nL compound (AID 1167); settings: higher = more signal; also: test concentration not given here
[17] = basal 3T3-L1 adipocyte mitochondrial potential changes, profiling panel, cell-based, JC-1 fluorescence, 3T3-L1 adipocytes, 24 h, 100 nL compound (AID 1168); settings: JC-1 mitochondrial fluorescence, higher = more signal, called active from +8 up or from −8 down; also: test concentration not given here
[18] = basal RPMI8226 mitochondrial membrane potential changes, profiling panel, cell-based, JC-1 fluorescence, 24 h, 100 nL compound (AID 1169); settings: RPMI8226 myeloma, JC-1 mitochondrial potential fluorescence, higher = more signal; also: test concentration not given here
[19] = basal MM1S mitochondrial membrane potential changes, profiling panel, cell-based, JC-1 fluorescence, 24 h, 100 nL compound (AID 1170); settings: higher = more signal; also: test concentration not given here
[20] = A549 lung cancer cell viability effects, profiling panel, resazurin fluorescence, 24 h, PK04 Diversity Set (AID 1171); settings: higher = more signal, called active from +8 up or from −8 down; also: test concentration not given here

Sequence of NADPH oxidase 5 (Homo sapiens) (Q96PH1 whole entry, looked up): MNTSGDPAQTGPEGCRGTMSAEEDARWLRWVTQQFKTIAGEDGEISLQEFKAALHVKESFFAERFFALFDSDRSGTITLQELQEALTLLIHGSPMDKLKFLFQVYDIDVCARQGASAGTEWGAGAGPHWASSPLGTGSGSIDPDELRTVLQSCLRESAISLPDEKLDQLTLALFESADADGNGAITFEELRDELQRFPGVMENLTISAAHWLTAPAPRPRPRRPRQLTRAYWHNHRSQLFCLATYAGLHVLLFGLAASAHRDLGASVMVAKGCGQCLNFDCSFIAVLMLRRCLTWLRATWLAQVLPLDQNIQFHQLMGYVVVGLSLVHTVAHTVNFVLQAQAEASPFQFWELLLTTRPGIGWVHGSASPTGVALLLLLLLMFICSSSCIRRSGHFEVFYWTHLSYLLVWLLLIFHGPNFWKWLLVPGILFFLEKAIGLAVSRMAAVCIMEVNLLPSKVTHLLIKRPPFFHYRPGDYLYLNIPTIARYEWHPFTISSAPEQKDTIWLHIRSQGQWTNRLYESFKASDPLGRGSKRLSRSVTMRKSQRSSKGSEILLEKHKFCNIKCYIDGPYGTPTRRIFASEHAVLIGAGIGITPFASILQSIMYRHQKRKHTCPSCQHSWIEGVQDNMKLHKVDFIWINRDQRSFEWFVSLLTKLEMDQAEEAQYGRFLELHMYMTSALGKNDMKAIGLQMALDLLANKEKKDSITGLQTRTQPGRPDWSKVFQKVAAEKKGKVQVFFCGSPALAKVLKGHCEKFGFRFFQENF
Sequence of NADPH oxidase 4 (Homo sapiens) (Q9NPH5 whole entry, looked up): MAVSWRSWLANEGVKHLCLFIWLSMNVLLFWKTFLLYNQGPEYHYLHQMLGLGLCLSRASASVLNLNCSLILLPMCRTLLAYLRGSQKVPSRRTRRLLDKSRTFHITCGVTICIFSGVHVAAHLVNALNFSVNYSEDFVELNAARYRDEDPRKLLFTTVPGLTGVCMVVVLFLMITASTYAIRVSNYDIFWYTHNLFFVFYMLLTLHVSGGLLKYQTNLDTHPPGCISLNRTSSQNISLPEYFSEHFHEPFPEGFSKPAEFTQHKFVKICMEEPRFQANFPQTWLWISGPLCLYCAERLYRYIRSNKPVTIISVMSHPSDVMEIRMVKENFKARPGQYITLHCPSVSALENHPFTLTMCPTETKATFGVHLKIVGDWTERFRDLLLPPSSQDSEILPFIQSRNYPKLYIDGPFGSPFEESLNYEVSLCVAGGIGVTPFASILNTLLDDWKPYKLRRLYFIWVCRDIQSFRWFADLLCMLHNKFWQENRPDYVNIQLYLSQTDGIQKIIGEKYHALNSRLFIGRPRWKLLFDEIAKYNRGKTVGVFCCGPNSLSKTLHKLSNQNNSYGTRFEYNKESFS
Sequence of NADPH oxidase 2 (Homo sapiens) (P04839 whole entry, looked up): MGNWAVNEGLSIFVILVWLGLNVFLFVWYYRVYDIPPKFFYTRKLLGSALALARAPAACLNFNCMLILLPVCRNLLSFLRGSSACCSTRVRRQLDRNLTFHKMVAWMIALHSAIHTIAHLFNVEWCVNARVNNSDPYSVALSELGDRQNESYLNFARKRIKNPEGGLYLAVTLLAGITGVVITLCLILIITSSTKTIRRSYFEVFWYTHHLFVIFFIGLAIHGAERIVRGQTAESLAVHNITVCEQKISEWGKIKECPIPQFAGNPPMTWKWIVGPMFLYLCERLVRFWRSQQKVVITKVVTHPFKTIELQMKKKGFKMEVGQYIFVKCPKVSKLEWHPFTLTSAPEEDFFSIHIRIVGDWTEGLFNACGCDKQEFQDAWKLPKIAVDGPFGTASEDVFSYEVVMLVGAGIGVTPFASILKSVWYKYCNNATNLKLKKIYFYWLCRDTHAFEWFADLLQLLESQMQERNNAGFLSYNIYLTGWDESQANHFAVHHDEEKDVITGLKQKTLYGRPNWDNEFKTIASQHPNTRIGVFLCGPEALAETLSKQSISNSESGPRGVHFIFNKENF

Structure (SMILES)	z-score [1]	composite z-score [2]	z-score [3]	z-score [4]	z-score [5]	z-score [6]	z-score [7]	z-score [8]	z-score [9]	z-score [10]	z-score [11]	z-score [12]	z-score [13]	z-score [14]	z-score [15]	z-score [16]	z-score [17]	z-score [18]	z-score [19]	z-score [20]
CCCNC(=O)[C@@]1(Sc2ccc(C)cc2)CC(=O)N(Cc2cc(C(F)(F)F)cc(C(F)(F)F)c2)[C@@H]1c1ccc(CO)cc1	1.63 (inactive)	-0.193	2.74 (inactive)	0.285 (inactive)	0.25 (inactive)	-1.15 (inactive)	2.9	0.584 (inactive)	-0.589 (inactive)	0.207	-0.259	1.2	-0.609	-0.254	-0.312	-0.537	0.196 (inactive)	0.293	-0.765	0.149 (inactive)
CCCCCCCCCCC(O)C1C=CC2C(=O)N(C)C(=O)C2N1Nc1ccccc1 (stereo not given)	-2.27 (inactive)	-0.206	8.71 (active)	3.03 (inactive)	0.156 (inactive)	2.84 (inactive)	-1.28	-0.433 (inactive)	-4.22 (inactive)	-1.7	-2.46	-1.27	-1.38	-3.85	-4.07	-1.18	-0.92 (inactive)	-0.744	0.0317	-0.545 (inactive)
N#Cc1ccc(NN2C(C(O)c3ccc(B(O)O)cc3)C=CC3CN(c4ccccc4)C(=O)C32)cc1 (stereo not given)	1.18 (inactive)	0.521	24.4 (active)	10.6 (active)	3.76 (inactive)	2.54 (inactive)	-0.882	-2.63 (inactive)	-6.25 (inactive)	-4.31	0.222	-0.463	-0.35	-0.104	-1.29	-2.14	-0.643 (inactive)	-0.0762	-0.696	0.238 (inactive)
O=C(NC1CC1)[C@@H]1c2ccccc2C(=O)N(C2CCCCC2)[C@H]1c1ccc(CO)cc1	0.1 (inactive)	-0.28	1.4 (inactive)	0.295 (inactive)	0.973 (inactive)	0.0604 (inactive)	-0.0513	0.382 (inactive)	0.589 (inactive)	0.536	1.35	-0.27	1.12	-0.856	-0.591	1.38	-0.724 (inactive)	0.512	-0.256	0.0989 (inactive)
COC(=O)[C@@]1(Cc2ccc(OC)cc2)[C@H]2c3cc(C(=O)N(C)C)n(Cc4c(CO)[nH]cc(C)c4=O)c3C[C@H]2CN1C(=O)c1ccccc1	-2.08 (inactive)	0.318	2.77 (inactive)	0.814 (inactive)	0.072 (inactive)	0.643 (inactive)	-0.507	-0.0394 (inactive)	-0.719 (inactive)	-0.777	-1.38	-0.621	-0.177	-0.314	-0.411	-0.67	-1.33 (inactive)	-0.0347	-1.24	0.252 (inactive)
CN(C)CCCCNC(=O)[C@H]1C[C@H]2C(=O)N[C@@H](CCCCN(C)C)C(=O)N2[C@H]1c1ccc(O)cc1	2.41 (inactive)	-0.299	-0.418 (inactive)	-0.546 (inactive)	0.589 (inactive)	-1.34 (inactive)	0.859	0.109 (inactive)	0.504 (inactive)	0.875	0.897	0.613	0.218	0.428	1.26	0.754	0.903 (inactive)	-0.623	-0.379	1.2 (inactive)
COC(=O)C(CC#Cc1ccc2c(c1)[C@]1(C(=O)N2)[C@H](C(=O)N2CCN(c3ncccn3)CC2)[C@H]2C(=O)O[C@H](c3ccccc3)[C@H](c3ccccc3)N2[C@@H]1c1ccc(O)cc1)C(=O)OC	-0.442 (inactive)	1.93	1.85 (inactive)	0.89 (inactive)	0.804 (inactive)	0.0729 (inactive)	-0.339	1.52 (inactive)	-0.566 (inactive)	0.665	0.489	-0.569	1.24	0.142	-2.03	-0.921	0.00989 (inactive)	-1.09	-0.205	-0.423 (inactive)
CN1C(=O)C2CC=C(C3=CCO[C@@H]3[C@H]3CCCN3S(=O)(=O)c3ccccc3[N+](=O)[O-])CC2C1=O (stereo not given in full)	-0.62 (inactive)	-0.191	5.38 (inactive)	0.672 (inactive)	-0.604 (inactive)	-0.0627 (inactive)	-0.307	0.278 (inactive)	1.22 (inactive)	0.32	-0.477	0.102	0.302	-0.355	-0.0289	-1.25	-0.655 (inactive)	-0.12	-0.242	0.47 (inactive)
CO[C@H]1O[C@H](CO)[C@@H](OC(=O)Nc2cccc(F)c2)[C@H](OC(=O)Nc2ccc3c(c2)OCO3)[C@@H]1OC(=O)Nc1ccc2c(c1)OCO2	-0.727 (inactive)	0.37	12 (active)	2.05 (inactive)	1.16 (inactive)	1.18 (inactive)	0.296	-3.87 (inactive)	-1.07 (inactive)	-1.81	-1.33	0.726	-1.07	-1.49	-1.74	-0.96	-0.672 (inactive)	-0.571	-0.964	-1.47 (inactive)
